Here are results for 55 molecules from ChEMBL document CHEMBL4513216, “Probing the Open Global Health Chemical Diversity Library for Multistage-Active Starting Points for Next-Generation Antimalarials” (ACS Infect Dis, 2020).

In all, about 69,000 compounds went through this assay and about 8,600 (12%) showed an effect of 50% or more. Only a selection was taken, and strong results are over-represented in it overall.

For this assay, the system named is Plasmodium berghei. Kind of assay: Screen against P. berghei liver stage (PbLuc), transformed with Luciferase, at 10uM. It is filed as functional, HepG2. The note with it: tested at 10 uM.
Take `COCCN1CCN(Cc2nccs2)[C@H]2CS(=O)(=O)C[C@H]21`: the INHIBITION is 55.7%.

As to `CC(O)(CNC(=O)c1cccnc1-n1cccn1)c1ccco1` (stereo not given), the INHIBITION was 7.39%.

For `CCOc1ccc(OCC(O)CN2CCN(S(C)(=O)=O)CC2)cc1` (stereo not given), the INHIBITION worked out at -67.3%.

As for `CC(=O)N1CCC2(CC1)CCN(S(=O)(=O)c1ccccc1)C2`, the INHIBITION came to -18.4%.

With `c1coc(CN2CC[C@@H]3O[C@@H](COCc4ccncc4)CC[C@@H]32)c1`, the INHIBITION is on record as 0.164%.

Take `Cc1cc(N2CCC(O)CC2)nc(C)n1`: the INHIBITION is 41%.

Regarding `Cc1sc(CN)nc1-c1ccc(Cl)cc1`, the INHIBITION stood at 5.11%.

Consider `CNc1cccc(CC2COCCN(C(=O)c3cnn(C)c3)C2)n1` (stereo not given), for which the INHIBITION was found to be 27.15%.

On to `Cc1c(C2CCCN(C(=O)Cc3ccccn3)C2)n2c(nc1=O)CCC2` (stereo not given), for which the INHIBITION was 34.1%.

Regarding `CC(=O)c1ccc(F)cc1-c1cc(NCCO)nc2[nH]ccc12`, the INHIBITION was determined as -110%.

`O=C(COc1cccc2c1CCC2=O)NCCSc1ccccc1`: the INHIBITION is -66.3%.

Take `CN(CC1(CO)CCC1)C(=O)C1CCC(=O)N(Cc2ccc(Cl)cc2)C1` (stereo not given): the INHIBITION was 49%.

Regarding `Cc1nn(C)c(C)c1C1COCCN1C(=O)NC1CC1` (stereo not given), the INHIBITION was 17.5%.

For the molecule `CC(C(=O)NN1CCOCC1)n1nc(C(F)(F)F)c(Cl)c1C1CC1` (stereo not given), the INHIBITION stood at 74.1%.

As to `c1cc(C2CCN(c3ncnc4c3CCNCC4)CC2)ccn1`, the INHIBITION is on record as 33.9%.

Regarding `CCCN1C[C@@H]2CC[C@H]1CN(Cc1cccc(-n3cccn3)c1)C2`, the INHIBITION is reported as 48.2%.

On to `Cc1cc(C)c(C(=O)N2CCCC(O)(CN3CCCC3)C2)cc1C` (stereo not given), for which the INHIBITION came to 34.9%.

Consider `O=C(c1ccco1)N1CCC2(CCCN(c3ncccn3)C2)C1` (stereo not given), for which the INHIBITION is listed as 77.4%.

With `CO[C@H]1CC[C@H]2[C@H]1OCCN2C(=O)c1ccc(C)nc1`, the INHIBITION worked out at -6.39%.

Consider `CC(C)n1ccnc1C1CCN(c2nccc(C(F)(F)F)n2)CC1`, for which the INHIBITION turned out to be 11.5%.

For the molecule `Cc1nccc(N[C@H]2CN(C(=O)CCN3CCCC3=O)C[C@@H]2C(C)C)n1`, the INHIBITION is 55%.

On to `Cc1nccc(N[C@H]2CN(C(=O)CN3CCOCC3)C[C@@H]2C(C)C)n1`, for which the INHIBITION is on record as 43.6%.

As to `Cc1ccnc(C(NC(=O)c2oc(C)nc2C)C2CC2)n1` (stereo not given), the INHIBITION is given as 38.5%.

For `CN1C(=O)C2(CC(=O)Nc3c2cnn3C(C)(C)C)c2c(Cl)cccc21` (stereo not given), the INHIBITION amounted to 5.58%.

As to `O=c1c(NCCO)c(N2CCN(c3ccccc3)CC2)c1=O`, the INHIBITION is 29.8%.

Turning to `CCc1nc2n(n1)CC(NCc1cnc(-c3ccccc3)nc1)CC2` (stereo not given), the INHIBITION is given as 31.9%.

Take `O=C(NCCn1ccnc1)C1COCC(=O)N1Cc1ccccc1` (stereo not given): the INHIBITION worked out at 66.1%.

Consider `CC(=O)NCCNC(=O)CN1CCCCC1Cn1cncn1` (stereo not given), for which the INHIBITION is -15.5%.

On to `CC(O)CN1CCN(C(=O)c2cccc3[nH]ncc23)CC1` (stereo not given), for which the INHIBITION was -31.8%.

As for `CCCS(=O)(=O)N1CCOC2(CCCN(c3ccccn3)C2)C1` (stereo not given), the INHIBITION is recorded as 11.4%.

Turning to `CN(C)Cc1nc(C2(NC(=O)Nc3cccc(F)c3)CCCC2)no1`, the INHIBITION is recorded as 38.2%.

Turning to `CN(C)C(CNC(=O)c1ccc(-n2cnnn2)cc1)c1ccccc1Cl` (stereo not given), the INHIBITION is listed as -20.5%.

As to `CS(=O)(=O)N1CCC[C@]2(C[C@@H](Oc3ncccc3F)CO2)C1`, the INHIBITION was determined as 26.2%.

`CCn1c(N)nc2cc(C(=O)NCCNc3ncccc3C)cnc21`: the INHIBITION was determined as -87.1%.

On to `CNC(=O)NC(C)c1c(F)cccc1Cl` (stereo not given), for which the INHIBITION is on record as 50.8%.

As for `CN1CCN(S(=O)(=O)c2cccc(F)c2)Cc2cccnc21`, the INHIBITION came to 65.7%.

For the molecule `CN1CCN(Cc2cccnc2)C(=O)C12CCN(CC1CCOC1)CC2` (stereo not given), the INHIBITION is recorded as 29.4%.

On to `c1cc2ccc(N3CCN(Cc4ccc5c(c4)OCO5)CC3)nc2[nH]1`, for which the INHIBITION is listed as 44.7%.

`COCC1CN(Cc2ccccn2)Cc2nn(C)cc21` (stereo not given): the INHIBITION amounted to 60.2%.

As for `Cc1cc(C(=O)N2CCc3nc(N4CCOCC4)nc(C)c3C2)c(C)o1`, the INHIBITION was 55.7%.

For `CCOc1ncccc1NC(=O)N1CCCN(C(=O)OC)CC1`, the INHIBITION came out at -5.1%.

For `Cc1ncc2c(n1)CN(Cc1nc(-c3cccs3)no1)CC2`, the INHIBITION is recorded as 28.8%.

For the molecule `Cc1nc(CNC(=O)NC2CCN(c3ncccc3Cl)C2)no1` (stereo not given), the INHIBITION turned out to be 25.4%.

Turning to `c1csc(CN2CCCN(c3ccc(Cn4ccnc4)cn3)CC2)c1`, the INHIBITION was determined as 52.6%.

On to `CNC(=O)CNC(=O)NCc1cc2c(s1)CCC(C)(C)C2`, for which the INHIBITION was 26.1%.

With `O=C(c1cnc(OCC(F)(F)F)c(Cl)c1)N1CCc2ccc(O)cc2C1`, the INHIBITION was found to be 70.9%.

Turning to `CC(C)OCCC(=O)N1CCN(CC(O)c2ccccc2)CC1` (stereo not given), the INHIBITION was -12.5%.

As for `CCCN(CCC)C(=O)CN(C)C1CCc2ccccc21` (stereo not given), the INHIBITION is listed as 15.55%.

As to `Cc1csc(N2CCN(Cc3cccnc3)CC2C)n1` (stereo not given), the INHIBITION turned out to be 61.8%.

As for `Cc1cnn(CC2CCCCN2C(=O)c2ccc3c(c2)COC3)c1` (stereo not given), the INHIBITION is on record as -18%.

For `Cc1cc(CNC(=O)NC(C)c2ccncc2)no1` (stereo not given), the INHIBITION was 11.8%.

Take `COc1ccc(C)cc1NC(=O)Nc1cnc(N2CCOCC2)nc1`: the INHIBITION is listed as 50.2%.

Take `CCc1ccc(C2CC(=O)Nc3n[nH]cc32)o1` (stereo not given): the INHIBITION was found to be 26.9%.

With `N#Cc1ccc(C(=O)N2CCC3(CC2)CC3)cc1`, the INHIBITION was 40.8%.

As for `COc1ccc(CN2CCc3c(nc(-c4ccccn4)[nH]c3=O)C2)cc1`, the INHIBITION was -11.7%.
